From PubChem BioAssay (Tox21)
Values joined by “and” are separate entries in the source; they are usually repeats but may differ in a detail not shown here. Equal entries are not always repeated. Records with an inconclusive call do not appear. Entries that show only a call come without a potency. Values without a mark were called inactive. Active and inactive are the calls of the source. Calls come from the whole dose curve; as a rule, active = well fitted cell-killing curve with a large enough effect in the repeat runs; inconclusive = weak or mixed curves, or effect the other way; inactive = flat fitted curve, though single readings scatter.
Potency is the fitted concentration of half-maximal effect.

Experiment: Human pregnane X receptor (PXR) small molecule agonists, qHTS cell viability counter screen (AID 1346977); note: nearly all actives have a fitted effect of over 50% in size
Conditions: PXR-Luc HepG2 viability, CellTiter-Fluor, 24 h; series mostly up to 92.4 µM; activity change, negative = cytotoxicity: at the top concentration
Text: U.S. Tox21 Program National Center for Advancing Translational Sciences [NCATS] NIH Chemical Genomics Center [NCGC] U.S. Environmental Protection Agency [EPA] National Institutes of Environmental Health Sciences [NIEHS] National Toxicology Program [NTP] U.S. Food and Drug Administration [FDA] Tox21 Assay Overview: The human pregnane X receptor (hPXR) regulates the expression of several drug metabolizing enzymes and induction of these proteins is a major mechanism for developing drug resistance in cancer. One such key enzyme catalyzing the drug metabolism is cytochrome P450 3A4 (CYP3A4). Changes in CYP3A4 expression affect drug metabolism, thereby reducing the therapeutic efficacy and altering toxicological response to a drug and which finally causes adverse drug interaction. To screen Tox21 libraries for compounds that activate hPXR-mediated CYP3A4 gene expression, PXR-Luc HepG2 cells were used. Also cytotoxicity of the compounds was tested in parallel by measuring the cell viability using CellTiter-Fluor assay system in the same wells.
Tox21 Assay Protocol Summary: PXR-Luc HepG2 cells were dispensed at 2,000 per well in 5uL of assay medium containing 5% charcoal-stripped FBS into white solid bottom 1536-well plates (Corning Life Sciences, Corning, NY) using a Multidrop Combi (Thermo Scientific, Waltham, MA) dispenser. The assay plates were incubated at 37 C and 5% CO2 for 5hr, and then 23nL of compounds dissolved in DMSO and positive control were transferred using a Pintool station (Wako, San Diego, CA). The assay plates were incubated at 37C and 5% CO2 for 24hr. For cytotoxicity read, after 23hr incubation at 37C, 1uL CellTiter-Fluor reagent (Promega Corporation, Madison, WI) was added to each well of the assay plates using Flying Reagent Dispenser (FRD, Aurora Discovery, San Diego, CA). After 1hr incubation at 37C and 5% CO2, the fluorescence signal was quantified using a ViewLux plate reader (PerkinElmer, Shelton, CT).
For `Cc1ccc(C)c(C)c1`, the Potency was “inactive”. In the case of `CCCCC/C=C\C/C=C\CCCCCCCC(=O)OC`, the Potency is reported as “inactive”. In the case of `Nc1cc(-c2ccncc2)c[nH]c1=O`, the Potency is reported as “inactive”. In the case of `CC1(C)O[C@@H]2C[C@H]3[C@@H]4C[C@H](F)C5=CC(=O)CC[C@]5(C)[C@H]4[C@@H](O)C[C@]3(C)[C@]2(C(=O)CO)O1`, the Potency is reported as “inactive”. For `Cc1ccc(N)c(S(=O)(=O)O)c1`, the Potency was “inactive”. With `Cc1cc(NS(=O)(=O)c2ccc(N)cc2)no1` the Potency was “inactive”. In the case of `O=Nc1ccc(O)cc1`, the “activity change, negative = cytotoxicity” value is reported as 0.847%. For `CCCCCCOC(C)=O`, the Potency was “inactive”. With `Oc1ccc2ccccc2c1` the Potency was “inactive”. With `NCCc1ccc(O)c(O)c1` the Potency was 30.7 µM (active). With `CC1=C(CC(=O)O)c2cc(F)ccc2/C1=C\c1ccc(S(C)=O)cc1` (stereo not given) the Potency was “inactive”. For `CCc1ccc(O)cc1`, the Potency was “inactive”. With `COC(=O)Nc1nc2ccc(Sc3ccccc3)cc2[nH]1` the Potency was “inactive”. For `O=C(Cl)c1c(Cl)c(Cl)c(C(=O)Cl)c(Cl)c1Cl`, the Potency was “inactive”. For `CCOC(=O)/C=C\C(=O)OCC`, the Potency was “inactive”. In the case of `O=[N+]([O-])c1cc(N(CCO)CCO)ccc1NCCO`, the Potency is reported as 30.6 µM (active). With `CCCCCCC(C)(C)S` the Potency was “inactive”. For `OCC1CCCO1` (stereo not given), the Potency was “inactive”. For `OCC#CCO`, the Potency was “inactive”. For `Clc1ccc(Cl)c(Cl)c1Cl`, the Potency was “inactive”. With `C=C1C2CCC(C2)C1(C)C` (stereo not given) the Potency was “inactive”. With `C=C(C)C(=O)OCCCCCCCCCCCC` the Potency was “inactive”. With `O=C1O[C@H](CO)[C@@H](O)[C@H](O)[C@H]1O` the Potency was “inactive”. With `CCOC(=O)[C@H](CCc1ccccc1)N[C@@H](C)C(=O)N1Cc2ccccc2C[C@H]1C(=O)O` the “activity change, negative = cytotoxicity” value was -3.27%. In the case of `O=C(O)c1ccc([N+](=O)[O-])cc1`, the Potency is reported as “inactive”. In the case of `CCCCCC/C=C/CCCCCCCC(=O)O`, the Potency is reported as “inactive”. For `NC(=O)NNc1ccccc1`, the Potency was “inactive”. For `CCOC(=O)C1OC1c1ccccc1` (stereo not given), the Potency was “inactive”. With `C=C(C)C(=O)OCC(CC)(COC(=O)C(=C)C)COC(=O)C(=C)C` the Potency was “inactive”. In the case of `S=c1nc[nH]c2nc[nH]c12`, the Potency is reported as “inactive”. In the case of `CC#C[C@]1(O)CC[C@H]2[C@@H]3CCC4=CC(=O)CCC4=C3[C@@H](c3ccc(N(C)C)cc3)C[C@@]21C`, the “activity change, negative = cytotoxicity” value is reported as -5.1% [at 42.5 µM]. With `CCCCCCCCCCCCOCC1CO1` (stereo not given) the Potency was “inactive”. With `C/C=C(C)/C=C/C=C(C)C` the Potency was “inactive”. With `Oc1ccc2ccccc2c1N=Nc1ccccc1` the Potency was 27.3 µM (active) and 30.6 µM (active). In the case of `Oc1ccc(OCc2ccccc2)cc1`, the “activity change, negative = cytotoxicity” value is reported as -16.4%. With `Cc1ccc(C(=O)O)o1` the Potency was “inactive”. In the case of `CC(C)n1c(/C=C/[C@@H](O)C[C@@H](O)CC(=O)O)c(-c2ccc(F)cc2)c2ccccc21`, the Potency is reported as “inactive”. For `OC[C@@H](O)[C@@H](O)[C@H](O)[C@@H](O)CO`, the Potency was “inactive”. In the case of `CC1Cc2ccccc2N1NC(=O)c1ccc(Cl)c(S(N)(=O)=O)c1` (stereo not given), the Potency is reported as “inactive”. For `CC1=C(/C=C/C(C)=C/C=C/C(C)=C/CO)C(C)(C)CCC1`, the “activity change, negative = cytotoxicity” value was -17.4%.
